Laboratory results published in PubChem BioAssay AID1159580 (chemical genetic matrix, 2015).
Several values for one entry are separate records, joined by “and”; a condition that tells them apart may be missing. Equal entries are not always repeated. Among all 5,500 compounds or so, about 2,000 (36%) were called active. About 18% were inconclusive and are not listed. Cut-off read from the data, not from the text of the source: active = normalized growth mostly below about 0.91 (no sharp cut-off); inconclusive = no clear call, values can overlap the other calls; inactive = mostly above about 0.92. The list shows a part of the results.

Assay: chemical genetic growth profiling, strain panel (AID 1159580);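 note: tested at 20 µM; growth read once vehicle control cultures reached saturation at 30 °C; 1 = growth at the plate median or of vehicle wells; lower values mean less growth of the strain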
Conditions: S. cerevisiae deletion strains, growth OD

Measured: normalized growth

CC(=O)O[C@H]1CC[C@@]2(C)C(CC[C@]3(C)C2CC=C2C4CC(C)(C)CC[C@]4(C)CC[C@]23C)C1(C)C (stereo partly drawn)
inactive: locus YAL013W, strain DEP1, active compounds read low 1.02 | locus YAL021C, strain ccr4, active compounds read low 0.919 | locus YAL026C, strain drs2, active compounds read low 1.01 | locus YAL030W, strain snc1, active compounds read low 0.979 | locus YBL061C, strain skt5, active compounds read low 0.996 | locus YBR009C, strain hhf1, active compounds read low 0.973 | locus YBR021W, strain FUR4, active compounds read low 1.01 | locus YBR023C, strain chs3, active compounds read low 0.982 | locus YBR171W, strain sec66, active compounds read low 0.99 | locus YBR229C, strain ROT2, active compounds read low 1 | locus YBR231C, strain swc5, active compounds read low 1.01 | locus YBR279W, strain paf1, active compounds read low 0.999 | locus YCL011C, strain gbp2, active compounds read low 0.962 | locus YCL016C, strain dcc1, active compounds read low 0.964 | locus YCL029C, strain bik1, active compounds read low 1 | locus YCL061C, strain MRC1, active compounds read low 0.99 | locus YCL069W, strain vba3, active compounds read low 0.978 | locus YCR088W, strain abp1, active compounds read low 0.991 | locus YDL005C, strain med2, active compounds read low 0.988 | locus YDL035C, strain GPR1, active compounds read low 1.03 | locus YDL040C, strain nat1, active compounds read low 0.989 | locus YDL074C, strain BRE1, active compounds read low 1.06 | locus YDL101C, strain DUN1, active compounds read low 1.02 | locus YDL185W, strain tfp1, active compounds read low 1.02 | locus YDL192W, strain arf1, active compounds read low 1 | locus YDR001C, strain nth1, active compounds read low 0.968 | locus YDR069C, strain doa4, active compounds read low 0.971 | locus YDR101C, strain arx1, active compounds read low 0.997 | locus YDR137W, strain rgp1, active compounds read low 0.973 | locus YDR150W, strain NUM1, active compounds read low 1.01 | locus YDR159W, strain sac3, active compounds read low 0.998 | locus YDR162C, strain NBP2, active compounds read low 1.03 | locus YDR195W, strain ref2 0.953 | locus YDR297W, strain sur2, active compounds read low 1 | locus YDR318W, strain mcm21, active compounds read low 1.01 | locus YDR334W, strain swr1, active compounds read low 0.98 | locus YDR335W, strain msn5, active compounds read low 0.989 | locus YDR388W, active compounds read low 1.02 | locus YDR392W, strain spt3, active compounds read low 0.889 | locus YDR502C, strain sam2, active compounds read low 1.02 | locus YEL003W, strain gim4, active compounds read low 1.02 | locus YEL037C, strain rad23, active compounds read low 0.978 | locus YEL061C, strain CIN8 (second series), active compounds read low 0.978 | locus YER015W, strain faa2, active compounds read low 0.981 | locus YER016W, strain bim1, active compounds read low 0.992 | locus YER110C, active compounds read low 1.01 | locus YER111C, strain swi4, active compounds read low 0.99 | locus YER155C, strain BEM2 (second series), active compounds read low 1.02 | locus YER155C, strain BEM2, active compounds read low 1.01 | locus YER167W, strain BCK2, active compounds read low 1 | locus YFR010W, strain ubp6, active compounds read low 0.992 | locus YGL078C, strain dbp3, active compounds read low 1.06 | locus YGL086W, strain mad1, active compounds read low 1.01 | locus YGL167C, strain pmr1, active compounds read low 0.975 | locus YGL173C, strain kem1, active compounds read low 1 | locus YGL227W, strain vid30, active compounds read low 0.987 | locus YGL240W, strain doc1, active compounds read low 1.01 | locus YGL248W, strain PDE1, active compounds read low 1.02 | locus YGL253W, strain hxk2, active compounds read low 1.02 | locus YGR078C, strain PAC10, active compounds read low 1.03 | locus YGR135W, strain pre9, active compounds read low 1.04 | locus YGR252W, strain gcn5, active compounds read low 1.08 | locus YHR013C, strain ard1, active compounds read low 0.943 | locus YHR027C, strain rpn1, active compounds read low 0.983 | locus YHR030C, strain SLT2, active compounds read low 1.01 and 1.03 | locus YHR079C, strain IRE1 (second series), active compounds read low 1.01 | locus YHR079C, strain IRE1, active compounds read low 1.03 | locus YHR094C, strain hxt1, active compounds read low 1.02 | locus YHR129C, strain ARP1, active compounds read low 1.01 | locus YHR142W, strain chs7, active compounds read low 0.959 | locus YHR200W, strain rpn10, active compounds read low 1.02 | locus YIL066C, strain RNR3, active compounds read low 1.01 | locus YIL073C, strain SPO22, active compounds read low 1.04 | locus YIL125W, strain kgd1, active compounds read low 1.01 | locus YIR030C, strain dcg1, active compounds read low 1.04 | locus YJL092W, strain hpr5, active compounds read low 0.975 | locus YJL095W, strain BCK1 (second series), active compounds read low 0.986 | locus YJL095W, strain BCK1, active compounds read low 1.04 and 1.02 | locus YJL115W, strain asf1, active compounds read low 0.968 | locus YJL129C, strain trk1, active compounds read low 0.993 | locus YJL134W, strain LCB3, active compounds read low 1.01 | locus YJL154C, strain vps35, active compounds read low 0.975 | locus YJL164C, strain tpk1, active compounds read low 0.949 | locus YJL166W, strain qcr8, active compounds read low 0.999 | locus YJL168C, strain set2, active compounds read low 1.02 | locus YJL187C, strain SWE1 (second series), active compounds read low 1.03 | locus YJL187C, strain SWE1, active compounds read low 0.986 | locus YJR043C, strain POL32, active compounds read low 1.01 | locus YJR066W, strain TOR1, active compounds read low 0.976 | locus YKL009W, strain mrt4, active compounds read low 1 | locus YKL068W, active compounds read low 1.02 | locus YKL085W, strain MDH1 (second series), active compounds read low 1.01 | locus YKL085W, strain MDH1, active compounds read low 1.01 | locus YKL160W, strain elf1, active compounds read low 0.963 | locus YKL190W, strain CNB1, active compounds read low 1.01 | locus YKR001C, strain vps1, active compounds read low 0.997 | locus YKR026C, strain gcn3, active compounds read low 0.991 | locus YKR091W, strain srl3, active compounds read low 0.986 | locus YLL001W, strain dnm1, active compounds read low 0.978 | locus YLL026W, active compounds read low 0.978 | locus YLL041C, strain sdh2, active compounds read low 0.976 | locus YLR027C, strain aat2, active compounds read low 0.989 | locus YLR039C, strain RIC1, active compounds read low 0.999 | locus YLR058C, strain SHM2, active compounds read low 1.02 | locus YLR102C, strain apc9, active compounds read low 1 | locus YLR113W, strain HOG1, active compounds read low 1 | locus YLR221C, strain rsa3, active compounds read low 1.03 | locus YLR258W, strain gsy2, active compounds read low 0.962 | locus YLR262C, strain YPT6 (second series), active compounds read low 0.976 | locus YLR262C, strain YPT6, active compounds read low 1.01 | locus YLR268W, strain sec22, active compounds read low 1.02 | locus YLR320W, strain mms22, active compounds read low 1.05 | locus YLR342W, strain FKS1, active compounds read low 0.991 | locus YLR357W, strain rsc2, active compounds read low 0.973 | locus YLR370C, strain arc18, active compounds read low 0.967 | locus YLR371W, strain rom2, active compounds read low 1.02 | locus YLR384C, strain iki3, active compounds read low 1 | locus YLR418C, strain cdc73, active compounds read low 1.05 | locus YML016C, strain PPZ1, active compounds read low 0.996 | locus YML032C, strain rad52, active compounds read low 1 | locus YML120C, strain ndi1, active compounds read low 0.96 | locus YML124C, strain tub3, active compounds read low 1.01 | locus YMR058W, strain fet3, active compounds read low 0.996 | locus YMR078C, strain ctf18, active compounds read low 1.03 | locus YMR125W, strain sto1, active compounds read low 0.948 | locus YMR129W, active compounds read low 0.988 | locus YMR205C, strain PFK2, active compounds read low 0.959 | locus YMR223W, strain ubp8, active compounds read low 1.02 | locus YMR231W, strain pep5, active compounds read low 0.994 | locus YMR263W, strain SAP30, active compounds read low 1.03 | locus YMR307W, strain GAS1, active compounds read low 1.11 | locus YNL067W, strain RPL9B, active compounds read low 1.04 | locus YNL071W, strain lat1, active compounds read low 0.982 | locus YNL153C, strain GIM3, active compounds read low 1.03 | locus YNL183C, strain NPR1, active compounds read low 0.964 | locus YNL209W, strain ssb2, active compounds read low 0.984 | locus YNL233W, strain BNI4, active compounds read low 1.02 | locus YNL248C, strain rpa49, active compounds read low 0.918 | locus YNL250W, strain rad50, active compounds read low 1.02 | locus YNL271C, strain bni1, active compounds read low 1.03 | locus YNL298W, strain CLA4, active compounds read low 1.03 | locus YNL307C, strain MCK1, active compounds read low 1.02 | locus YNL322C, strain KRE1 (second series), active compounds read low 0.982 | locus YNR049C, strain mso1, active compounds read low 0.966 | locus YNR052C, strain pop2, active compounds read low 1.02 | locus YOL012C, strain htz1 1.53 | locus YOL147C, strain pex11, active compounds read low 1.01 | locus YOR001W, strain rrp6, active compounds read low 1.01 | locus YOR061W, strain CKA2, active compounds read low 1.02 | locus YOR069W, strain VPS5, active compounds read low 1.01 | locus YOR070C, strain gyp1, active compounds read low 1.02 | locus YOR080W, strain dia2, active compounds read low 1 | locus YOR083W, strain WHI5, active compounds read low 0.957 | locus YOR106W, strain vam3, active compounds read low 0.929 | locus YOR136W, strain idh2, active compounds read low 1.01 | locus YOR144C, strain elg1, active compounds read low 1.01 | locus YOR184W, strain ser1, active compounds read low 1.01 | locus YOR231W, strain MKK1, active compounds read low 1 | locus YOR265W, strain rbl2, active compounds read low 0.998 | locus YOR270C, strain vph1, active compounds read low 1.03 | locus YOR290C, strain snf2, active compounds read low 0.906 | locus YOR316C, strain cot1, active compounds read low 1.01 | locus YPL051W, strain arl3, active compounds read low 1.01 | locus YPL078C, strain atp4, active compounds read low 0.945 | locus YPL106C, strain sse1, active compounds read low 0.94 | locus YPL240C, strain hsp82, active compounds read low 0.995 | locus YPL241C, strain CIN2, active compounds read low 1.01 | locus YPL256C, strain CLN2, active compounds read low 1.06 | locus YPR119W, strain clb2, active compounds read low 1.02 | locus YPR141C, strain kar3, active compounds read low 1.02 | locus YPR163C, strain tif3, active compounds read low 1.02 | locus YPR167C, strain met16, active compounds read low 1.02 | strain wtn01, active compounds read low 1.02
